Compound activity from PubChem BioAssay.
A549 viability = counter-screen for Nrf2 inhibitors: cytotoxicity in A549 cells; Potency, µM (series often up to 46 µM), for the others: at the highest dose activity change, negative = cytotoxicity, most hits filed as inhibitors; 390,000 compounds, 0.16% hits; AID 504648; A549 ARE-Fluc cells, CellTiter-Fluor viability, 18-24 h; further: potency means the concentration at half of the fitted maximal effect
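A549 ARE-Fluc cells in 5% FBS OPTI-MEM, 5000 cells/well, rested 2 h then exposed to compounds in concentration-response for 18-24 h at 37 °C. Viability by CellTiter-Fluor fluorescence (Ex 405/Em 525) after 30 min; luciferase luminescence (BugLite, 15 min, RT) read afterwards.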
Nrf2 block = Nrf2 pathway inhibition; AID 504444; A549 ARE-Fluc reporter, luciferase luminescence, 18-24 h; 360,000 compounds, 2.1% hits; Potency, µM (doses to about 46 µM), without a hit: top-dose activity change, negative = inhibition, most hits filed as inhibitors; further: potency means the concentration at half of the fitted maximal effect; nearly all actives have a fitted effect of over 60% in size
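Reporter: ARE-Fluc in A549. Exposure: 18-24 h, 37 °C, 5% CO2, 5% FBS OPTI-MEM. Readouts: fluorescent cytotoxicity (CellTiter-Fluor), then luminescent Nrf2 signal after BugLite.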
PI4K2A block = inhibitors of human PI4K2A; Q9BTU6; 420,000 compounds, 0.13% hits; purified PI4K2A, ADP-Glo luminescence, 1 h; hits give low values; activity change, negative = inhibition, % at 76.9 µM; in the data active means activity change below about -50%; inconclusive means mostly about -30% to -49%;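 further: -100% = wells without enzyme as full effect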
Target sequence (Q9BTU6 whole entry, looked up): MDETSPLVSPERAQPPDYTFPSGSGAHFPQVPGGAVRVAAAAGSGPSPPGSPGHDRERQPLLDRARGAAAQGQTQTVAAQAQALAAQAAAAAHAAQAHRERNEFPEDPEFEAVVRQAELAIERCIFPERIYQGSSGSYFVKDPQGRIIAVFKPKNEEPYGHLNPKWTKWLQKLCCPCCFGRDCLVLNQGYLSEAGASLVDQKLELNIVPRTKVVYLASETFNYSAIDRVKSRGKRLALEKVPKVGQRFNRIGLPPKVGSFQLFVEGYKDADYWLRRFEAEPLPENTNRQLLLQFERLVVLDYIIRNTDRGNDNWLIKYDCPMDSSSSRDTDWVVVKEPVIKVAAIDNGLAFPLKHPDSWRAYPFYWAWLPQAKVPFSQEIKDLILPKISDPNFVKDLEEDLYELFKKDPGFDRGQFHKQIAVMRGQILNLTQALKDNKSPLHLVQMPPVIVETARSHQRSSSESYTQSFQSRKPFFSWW
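PI4K2A activity was measured by ADP-Glo luminescence: enzyme (4 ug/mL stock) and phosphatidylinositol (1.2 mM stock) in Tris pH 7.5/MgCl2/EGTA/Triton X-100 buffer were reacted with ATP (300 microM stock) for one hour at ambient temperature.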
KB-V1 cytotox = KB-V1 MDR subline cytotoxicity | KB-V1 MDR cells viability, CellTiter-Glo, 72 h | Potency, µM (highest dose often 46.1 µM), hits mostly cytotoxic | AID 1347076 | 400,000 compounds, 3.4% hits; further: potency means the concentration at half of the fitted maximal effect; nearly all actives have a fitted effect of over 60% in size
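Cytotoxicity via CellTiter-Glo luminescence after 72 h compound exposure at 37 degrees C. Cells: drug-selected KB-V1 line, DMEM phenol-red free plus 10% FBS. Compounds tested at multiple concentrations; normalized data fitted to concentration-effect curves.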
KB-3-1 cytotox = kills parental KB-3-1 adenocarcinoma cells; KB-3-1 viability, CellTiter-Glo ATP luminescence, 72 h; Potency, µM (top dose mostly 46.1 µM), most hits filed as cytotoxic; 400,000 compounds, 1.4% hits; AID 1347075; further: potency means the concentration at half of the fitted maximal effect; nearly all actives have a fitted effect of over 60% in size
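Using CellTiter-Glo luminescence, growth of non-resistant KB-3-1 adenocarcinoma cells is assessed 72 h after pin-tool compound addition at 37 °C. Normalized responses across the concentration series yield fitted curves.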
Giardia killer = kills Giardia lamblia; 340,000 compounds, 0.15% hits; Giardia lamblia trophozoite viability; AID 540267; activity change, % at 7.66 µM, hits read low; in the data active means activity change below about -80%; inconclusive means between about -30% and that limit;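 further: parasites exposed to compound for two days anaerobically before the ATP read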
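Trophozoite viability was measured as ATP-dependent luminescence, read 15-30 min after reagent addition. Before that, parasites at 100 cells/well were exposed to compounds for 48 h, anaerobically, at 37 deg C.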
Numbers without * were called inactive. An excerpt weighted towards active compounds, which were near 5.7% of everything screened. Unless noted, the call rests on the fitted dose curve; in most records, active means well fitted curve in the direction sought with a large enough effect; inconclusive means small, poorly fitted or top-dose-only effect, or another doubt; inactive means no such curve, though single readings can be large; an effect the other way counts as inactive or inconclusive. Unless noted, on the % scale 0 is the no-effect control and ±100 the full control effect.

Results for Cc1[nH]c2ccc(-c3nnc(SCC(=O)c4ccc(F)cc4)o3)cc2c1C ?
A549 viability: -3%; Nrf2 block: inconclusive; PI4K2A block: -1; KB-V1 cytotox: inactive; KB-3-1 cytotox: inactive; Giardia killer: -2

What do the screens show for `COc1cccc2[nH]c3c(N4CCC5(CC4)OCCO5)ncnc3c12`?
A549 viability: 14%; Nrf2 block: 0%; PI4K2A block: 3; KB-V1 cytotox: inconclusive; KB-3-1 cytotox: inactive; Giardia killer: -9

What do the screens show for `N#Cc1c(NC(=O)CSc2nnnn2C2CCCCC2)sc2c1CCCC2`?
A549 viability: 0%; Nrf2 block: 7%; PI4K2A block: -2; KB-V1 cytotox: 23µM*; KB-3-1 cytotox: inactive; Giardia killer: -18

How did Cc1ccc(-c2nc3cnccn3c2Nc2ccc(C(C)C)cc2)o1 do in these assays?
A549 viability: 1%; Nrf2 block: 0%; Giardia killer: -22

What do the screens show for `Cc1cccn2cc(-c3ccc(S(=O)(=O)N4CCOCC4)cc3)nc12`?
A549 viability: 9%; Nrf2 block: -22%; PI4K2A block: -2; KB-V1 cytotox: 2.3µM*; KB-3-1 cytotox: inactive; Giardia killer: 4

How did O=C(c1cc2c(Cl)nc3ccccc3c2s1)N1CCCCC1 do in these assays?
A549 viability: -4%; Nrf2 block: 7%; PI4K2A block: -3; KB-V1 cytotox: inactive; KB-3-1 cytotox: inactive

How did Cc1ccc(SCc2cc(=O)[nH]c(Nc3nc(C)c4cccc(C)c4n3)n2)cc1 do in these assays?
A549 viability: 2%; Nrf2 block: inconclusive; PI4K2A block: 1; KB-V1 cytotox: 21µM*; KB-3-1 cytotox: inactive; Giardia killer: -7

Results for O=C1c2ccccc2C(=O)N1CCCCSc1nnc(-c2ccc(OC(F)F)cc2)o1 ?
A549 viability: -7%; Nrf2 block: inconclusive; PI4K2A block: 0; KB-V1 cytotox: 3.3µM*; KB-3-1 cytotox: inactive; Giardia killer: 11

How did COc1cccc(CN2CCCC(C(=O)Nc3ccc(-c4cscn4)cc3)C2)c1 (centres undefined) do in these assays?
A549 viability: inconclusive; Nrf2 block: 4%; PI4K2A block: -7; KB-V1 cytotox: 21µM*; KB-3-1 cytotox: inconclusive; Giardia killer: 5

How did Cc1cc2c(s1)c1cnn(Cc3ccccc3C)c(=O)c1n2C do in these assays?
A549 viability: -2%; Nrf2 block: -11%

How did C/C(=N\NC(=O)c1ccccc1Cl)c1ccccn1 do in these assays?
A549 viability: inconclusive; Nrf2 block: inconclusive; PI4K2A block: 0; KB-V1 cytotox: inactive; KB-3-1 cytotox: inconclusive; Giardia killer: -12

Results for Cc1ccc(NC(=O)C2CCN(c3ncccn3)CC2)cc1C ?
PI4K2A block: 0

How did Cc1cc2ccccc2n1CCNC(=O)C1CCCC1 do in these assays?
A549 viability: 1%; Nrf2 block: -11%; PI4K2A block: -3; KB-V1 cytotox: 18µM*; KB-3-1 cytotox: inactive; Giardia killer: 7

What do the screens show for `Cc1n[nH]c(C)c1N1C(=O)c2cccc3c(N4CCCCCC4)ccc(c23)C1=O`?
A549 viability: -4%; Nrf2 block: -2%; PI4K2A block: 5; KB-V1 cytotox: 21µM*; KB-3-1 cytotox: inactive; Giardia killer: -11

Results for CCOC(=O)N/N=C/c1cn(CCCOc2ccccc2)c2ccccc12 ?
A549 viability: 8%; Nrf2 block: 27%; PI4K2A block: 4; KB-V1 cytotox: inconclusive; KB-3-1 cytotox: inactive; Giardia killer: 11

Results for Cc1ccc(C(=O)Sc2cccccc2=O)cc1 ?
A549 viability: -9%; Nrf2 block: -5%; PI4K2A block: -12; KB-V1 cytotox: 2.6µM*; KB-3-1 cytotox: inconclusive; Giardia killer: -6

What do the screens show for `Cc1nn(C)c(C)c1S(=O)(=O)N1CCCC(C(=O)N2CCN(c3ccc(Cl)cc3)CC2)C1` (centres undefined)?
A549 viability: -7%; Nrf2 block: inconclusive; PI4K2A block: -1; KB-V1 cytotox: inactive; KB-3-1 cytotox: 18µM*; Giardia killer: -20

How did Cc1ccc(-c2noc(C3CC(=O)N(c4ccc5c(c4)OCCO5)C3)n2)cc1 (centres undefined) do in these assays?
A549 viability: -10%; Nrf2 block: 1%; PI4K2A block: 4; KB-V1 cytotox: inactive; KB-3-1 cytotox: inactive

Results for COc1ccc2c(c1OC)C(=O)N(c1cccc(/C=C/C(=O)O)c1)C2 ?
A549 viability: -4%; Nrf2 block: 16µM*; PI4K2A block: -1; KB-V1 cytotox: inactive; KB-3-1 cytotox: inactive; Giardia killer: 0

What do the screens show for `O=C(CN1CCN(c2ccc(O)cc2)CC1)Nc1cc(S(=O)(=O)N2CCCCC2)ccc1Cl`?
A549 viability: -24%; Nrf2 block: inconclusive; PI4K2A block: -3; KB-V1 cytotox: 8.2µM*; KB-3-1 cytotox: inactive; Giardia killer: 15

Results for CO[C@H]([C@H](C)/C=C/N(C)C=O)[C@@H](C)C(=O)CC[C@H](C)[C@H](O)[C@H](C)[C@H]1OC(=O)/C=C/C(C)=C/C[C@H](O)C[C@@H]2C=CC[C@@H](C[C@H](OC)[C@@H](C)[C@@H](OC)C[C@@H](OC)[C@@H]1C)O2 ?
PI4K2A block: -1

How did COc1ccc(S(=O)(=O)N(CC(=O)Nc2ccc(Br)cc2)Cc2ccccc2)cc1 do in these assays?
A549 viability: inconclusive; PI4K2A block: 0; KB-V1 cytotox: inconclusive; KB-3-1 cytotox: inactive

What do the screens show for `O=C(/C=C/c1ccccc1Br)c1ccc2c(c1)OCO2`?
A549 viability: 8%; Nrf2 block: inconclusive; PI4K2A block: 0; KB-V1 cytotox: inconclusive; KB-3-1 cytotox: inconclusive; Giardia killer: -15

What do the screens show for `CCc1ccc2[nH]c(=O)c(CN(CCN(C)C)C(=S)NCc3ccco3)cc2c1`?
A549 viability: -12%; Nrf2 block: -7%; PI4K2A block: 0; KB-V1 cytotox: inactive; KB-3-1 cytotox: inactive; Giardia killer: 26

What do the screens show for `Cc1ccc(-n2c(C)cc(C(=O)COc3c(CO)cc(F)cc3CO)c2C)cc1C`?
A549 viability: -3%; Nrf2 block: inconclusive; PI4K2A block: -1; KB-V1 cytotox: 7.3µM*; KB-3-1 cytotox: inactive; Giardia killer: -9

How did CC(C)CCOP(=O)(c1ccc(N(C)C)cc1)C(O)c1ccccc1F (centres undefined) do in these assays?
A549 viability: -20%; Nrf2 block: inconclusive; PI4K2A block: 18; KB-V1 cytotox: 15µM*; KB-3-1 cytotox: inactive; Giardia killer: 12

How did CCn1cc(C(=O)NC(C)C23CC4CC(CC(C4)C2)C3)cn1 (centres undefined) do in these assays?
A549 viability: 2%; Nrf2 block: 4%; PI4K2A block: 0; KB-V1 cytotox: inconclusive; KB-3-1 cytotox: inactive; Giardia killer: 14

Results for COc1ccc(N(CC(=O)Nc2cc(Cl)ccc2OC)S(=O)(=O)c2c(C)noc2C)cc1 ?
A549 viability: inconclusive; Nrf2 block: -29%; PI4K2A block: -4; KB-V1 cytotox: 3.3µM*; KB-3-1 cytotox: 4.6µM*; Giardia killer: 19

What do the screens show for `CCOc1ccc(N(CC(=O)Nc2c(C)n(C)n(-c3ccccc3)c2=O)S(=O)(=O)c2cccc3cccnc23)cc1`?
PI4K2A block: 5

Results for C#CCNC(=O)C[C@H]1C[C@@]2(C(=O)OC)C(=C[C@H](C(C)C)O[C@@H]2C2CC2)N(Cc2ccc(Cl)cc2Cl)C1=O ?
PI4K2A block: 2
